Assay in all cases: NCI-60 one-dose screen, 48 h (100 = growth as untreated, 0 = no growth, -100 = all killed)
Common to all, as to settings: 10 µM unless noted

For test [1], the system named is DU-145 prostate.
The test system of test [2] is K-562 leukemia.
Test [3] concerns MALME-3M melanoma.
In test [4] the test system is MDA-MB-231 breast.
Test [5] concerns RXF 393 renal.
Test [6] has as its system SF-268 CNS.
The test system of test [7] is SF-295 CNS.
In test [8] the test system is SF-539 CNS.
In test [9] the test system is UACC-257 melanoma.
Test [10] relates to M14 melanoma.
In test [11] the test system is HCT-15 colon.
In test [12] the test system is HT29 colon.
The subject of test [13] is SNB-75 CNS.
Test [14] concerns SNB-19 CNS.
Test [15] deals with U251 CNS.
Test [16] has as its system PC-3 prostate.
The test system of test [17] is SK-MEL-5 melanoma.
For test [18], the system named is UACC-62 melanoma.
Test [19] relates to LOX IMVI melanoma.
The test system of test [20] is SK-MEL-28 melanoma.

Compounds without any hit were thinned out: in the full panel of roughly 83,000, 20% have a hit.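 How to read the values: 0–100, growth inhibition (40 = 60% inhibited); 0, no net growth; -100 to 0, cell death (-40 = 40% of starting cells died; -100 = all dead).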 Values without a mark were called inactive. Active and inactive are the calls of the source. How the source made its calls: active means growth percent below 10; inactive means the rest.

On to `CC1(C)OB(O)c2cc(-c3nc4ccc5[nH]ncc5c4c4c3CCCC4)ccc21`, for which the growth was 54.8% in [1]; 44.5% in test [2]; 60.5% in test [3]; 47.9% in [4]; 35.3% in [5]; 57.4% in [6]. For the same compound, the growth in [7] is 63.1%; in test [8] it was 73.6%; in test [9], 77.5%; in test [10], 52%; in test [11], 38.2%; in test [12], 56.3%. Further, the growth is 75% in test [13]; 90.6% in test [14]; 61.8% in test [15]; 41.3% in test [16]; -67.9% (active) in [17]; 37.7% in test [18]. Besides, the growth was 42% in test [19] and 87.4% in test [20].
As for `CCOC(=O)c1cnc2c(N=Nc3ccc(OC)cc3)c(N)nn2c1N`, the growth was 102% in test [1]; 107% in [2]; 106% in [3]; 101% in [4]; 113% in [5]; 94.2% in test [6]. In addition, the growth was 102% in test [7]; 110% in test [8]; 103% in [9]; 110% in test [10]; 102% in [11]; 99.3% in [12]. Also, the growth is 106% in test [13]; 98.6% in [14]; 105% in test [15]; 98.7% in test [16]; 96.2% in [17]; 97.3% in test [18]. For the same compound, the growth is 110% in test [19] and 114% in test [20].
For the compound `COc1cc(-c2nc3sccn3c2-c2ccnc(NCCNS(=O)(=O)c3ccc(Cl)cc3)n2)ccc1F`, the growth is 32.3% in test [1]; 13.6% in test [2]; 31.3% in [3]; 69% in test [4]; 33.2% in [5]; 30.6% in test [6]. For the same compound, the growth in test [7] was 40.5%; in test [8], 80%; in [9] it was 45.1%; in [10], 21.5%; in [11], 20.6%; in [12] it was 22.8%. The growth was 85.6% in [13]; 78.8% in [14]; 55.6% in [15]; 13.1% in test [16]; -14.7% (active) in test [17]; -45.3% (active) in test [18]. In addition, the growth in test [19] was 19.2%; in test [20] it was 44.9%.
On to `C=CCC(CCCC)(C(=O)OCC)C(=O)OCC`, for which the growth in test [1] was 121%; in test [2], 104%; in test [3], 106%; in test [4] it was 105%; in test [5] it was 105%; in test [6], 113%. Further, the growth in [7] was 113%; in test [8], 100%; in test [9], 100%; in test [10], 96.8%; in test [11], 96%; in [12] it was 102%. Besides, the growth in test [13] was 77.2%; in test [14], 99%; in test [15] it was 102%; in test [16], 94.8%; in test [17], 113%; in test [18] it was 99.6%. Also, the growth was 99.7% in [19] and 115% in [20].
As to `O=C(Cc1cccc(OC(F)(F)F)c1)Nc1ccc(CCCCc2nnc(NC(=O)Cc3ccccn3)s2)nn1`, the growth in test [1] is 86.9%; in test [2] it was 45.7%; in test [3] it was 82.8%; in test [4], 84.6%; in [5] it was 52.1%; in test [6], 78.7%. Moreover, the growth is 60.6% in [7]; 81.9% in [8]; 92.9% in test [9]; 50.8% in test [10]; 89.6% in [11]; 76.6% in test [12]. Besides, the growth in test [13] was 78.6%; in test [14], 84.9%; in test [15], 82.3%; in [16], 17.5%; in test [17], 62.2%; in test [18] it was 63.5%. In addition, the growth is 82.8% in test [19] and 93.8% in test [20].
Consider `CCOC(=O)C(=CNc1cnc(Nc2ccc(N3CCOCC3)cc2)nc1Oc1ccc(OC)cc1)C(=O)OCC`, for which the growth in test [1] is 73%; in test [2], 49.2%; in test [3] it was 39%; in test [4] it was 59.7%; in [5], 89.2%; in test [6], 69.7%. The growth in [7] was 75.9%; in [8], 24.7%; in test [9], 87.4%; in test [10], 63.7%; in test [11] it was 69.4%; in test [12], 40.6%. The growth in test [13] was -14.3% (active); in test [14], 41.7%; in test [15], -19.4% (active); in [16], 67.7%; in [17] it was 74%; in test [18], 47.1%. Besides, the growth was 39.3% in test [19] and 76.6% in [20].
For `Cc1ccc(/C=C(\C#N)n2nnc3cc(F)c(F)cc32)cc1`, the growth was -3.37% (active) in test [1]; 4.34% (active) in test [2]; 33% in test [3]; 12% in test [4]; -0.406% (active) in test [5]; 23.4% in [6]. In addition, the growth was 36.6% in test [7]; -25.5% (active) in test [8]; 38% in test [9]; -27.7% (active) in test [10]; 14.6% in [11]; 5.95% (active) in [12]. Further, the growth in test [13] was -15.2% (active); in [14], 31.9%; in test [15], 24.4%; in test [16], 21.3%; in [17] it was 16.4%; in test [18], 34.7%. For the same compound, the values for the growth in test [19] and in [20] were -17.6% (active) and 39.5%, respectively.
With `Cc1ccccc1Nc1cc(O)c2c(=O)cc(-c3ccccc3)oc2c1`, the growth in test [1] was 26.8%; in test [2], 10.2%; in test [3], 47.9%; in test [4], 50.7%; in test [5] it was 28%; in test [6], 61.5%. The growth in test [7] was 27.1%; in test [8], 23.1%; in test [9] it was 80.6%; in test [10], 24.6%; in test [11], 17.6%; in test [12], 69.9%. For the same compound, the growth in test [13] was -5.66% (active); in [14], 32.6%; in test [15] it was 36.2%; in test [16], 40.6%; in test [17], 23.5%; in test [18], 43.4%. For the same compound, the values for the growth in test [19] and in test [20] were 30.9% and 51.1%, respectively.
Consider `Cc1nn(-c2cc(NC3CCC(O)CC3)c3c(=O)[nH]c(CCC(F)(F)F)cc3c2)c2c1C(=O)CC(C)(C)C2` (stereo not given), for which the growth in test [1] is 27%; in [2], 18.5%; in test [3], 60%; in test [4], 42%; in test [5], 39.1%; in [6], 72%. For the same compound, the growth is 48.5% in test [7]; 58% in test [8]; 62.7% in test [9]; 32.3% in test [10]; 31.1% in test [11]; 13.9% in [12]. Also, the growth in test [13] was 56.8%; in test [14], 63.1%; in test [15] it was 56.5%; in test [16] it was 55.4%; in test [17], 51.7%; in test [18], 45%. The growth in [19] is 30.2%; in test [20], 53.8%.
On to `Cc1nc2sc(C(=O)Nc3cccc(Br)c3C)c(N)c2cc1C(O)c1ccccc1` (stereo not given), for which the growth is 6.13% (active) in [1]; 6.3% (active) in test [2]; 56.9% in [3]; 3.16% (active) in [4]; 37.9% in test [5]; 16.3% in [6]. Further, the growth in test [7] was 20.5%; in test [8], 1.41% (active); in [9] it was 52%; in test [10], 9.77% (active); in [11], 10.8%; in test [12], 9.11% (active). Also, the growth was 52.6% in test [13]; 25.4% in test [14]; 2.74% (active) in test [15]; 18.3% in test [16]; -50.9% (active) in test [17]; 18.5% in test [18]. Besides, the values for the growth in test [19] and in test [20] were 16.3% and 55.9%, respectively.
As for `COc1cc2nc3sc(C(=O)Nc4ccc(C(=O)OC(C)C)cc4)c(C(=O)Nc4ccc(Cl)cc4C)n3c(=O)c2cc1OC`, the growth in test [1] is 13.2%; in [2], 56.4%; in [3], 43.9%; in [4], 86.9%; in test [5], 83.8%; in test [6], 64.5%. Also, the growth in test [7] was 42%; in test [8] it was 104%; in test [9], 118%; in test [10], 77.7%; in test [11], 93.7%; in [12], 41.2%. Moreover, the growth in test [13] is 48%; in test [14], 96.9%; in test [15], 66.3%; in test [16] it was 30.2%; in test [17], 73%; in test [18] it was 67.6%. Further, the values for the growth in [19] and in [20] were 69.7% and 101%, respectively.
As to `CN(C)S(=O)(=O)Oc1ccc(-c2sc3cc(OS(=O)(=O)N(C)C)ccc3c2C(=O)c2ccc(OCCN3CCCCC3)cc2)cc1`, the growth in [1] was 63.4%; in [2], -8.94% (active); in test [3], 17.7%; in [4] it was 77.5%; in test [5], 26.8%; in test [6] it was 42.1%. The growth is 48.6% in [7]; 52.2% in test [8]; -17.5% (active) in test [9]; 2.03% (active) in test [10]; 34.2% in test [11]; 8.75% (active) in [12]. Further, the growth in test [13] was 61.5%; in [14], 58.2%; in test [15], 18.6%; in test [16] it was 53.6%; in test [17] it was 67.5%; in [18], 47.3%. In addition, the growth in [19] is 32.7%; in [20], 57.2%.
As for `COc1ccc(/C=C2\COc3ccc(O)cc3C2=O)cc1`, the growth in test [1] was 111%; in test [2] it was 24%; in [3] it was 96.1%; in test [4] it was 92.8%; in test [5] it was 115%; in test [6] it was 99.4%. For the same compound, the growth in test [7] was 108%; in test [8] it was 102%; in test [9], 106%; in test [10], 90.8%; in test [11] it was 77.5%; in test [12] it was 80.1%. Besides, the growth is 96.8% in test [13]; 96.7% in test [14]; 85.5% in test [15]; 95.2% in [16]; 99.3% in [17]; 85.7% in test [18]. For the same compound, the growth in test [19] is 74.3%; in [20], 102%.
`N#C/C(=C\C=C\c1ccc(-c2cc(Cl)ccc2Cl)o1)c1nc2ccccc2s1`: the growth was 112% in test [1]; 100% in test [2]; 95.4% in test [3]; 72% in test [4]; 99.3% in [5]; 98.6% in test [6]. Further, the growth in [7] was 96.5%; in [8], 93.9%; in test [9] it was 95%; in test [10], 103%; in [11] it was 102%; in test [12] it was 108%. The growth in [13] is 77.1%; in test [14], 92.2%; in test [15], 107%; in test [16] it was 93.2%; in [17], 97.5%; in [18], 83.1%. Moreover, the results for the growth in test [19] and in test [20] were 90.9% and 118%, respectively.

The values are drawn from PubChem BioAssay (NCI).
